The panel holds about 79,000 compounds, 15% with a hit somewhere; the sample as a whole holds those more often. Active and inactive are the calls of the source. Rule as the data show it: active = growth inhibition above about 70%; inactive = the rest.
Tests used:
[1] = NCI Yeast Anticancer Drug Screen. Data for the wt1 strain (AID 149);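 also: 0% = growth of vehicle-treated wt1 cultures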; conditions: S. cerevisiae wt1 strain (SPY 50644) growth inhibition, active compounds read high
Procedure, shortened: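 Readout: yeast growth inhibition, normalised to vehicle controls, in the wt1 strain exposed to test compounds.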

[2] = NCI Yeast Anticancer Drug Screen. Data for the rad50EPP+ strain (AID 151);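 also: 0% = growth of vehicle-treated control cultures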; conditions: S. cerevisiae rad50 mutant strain, active compounds read high
Procedure, shortened: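 Exposing the rad50EPP+ strain to each compound, growth was compared with vehicle-only cultures to give inhibition.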

[3] = NCI Yeast Anticancer Drug Screen. Data for the mgt1 strain (AID 153); conditions: S. cerevisiae mgt1 mutant growth inhibition, active compounds read high
Procedure, shortened: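 Genetically defined yeast (mgt1) treated with compound; inhibition of growth expressed against vehicle-treated controls.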

[4] = NCI Yeast Anticancer Drug Screen. Data for the rad50 strain (AID 155);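 also: 0% = growth of vehicle-only cultures of the same strain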; conditions: S. cerevisiae rad50 strain growth inhibition, active compounds read high
Procedure, shortened: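 Compounds were tested on a yeast strain with an engineered DNA damage repair alteration; the reported value is growth inhibition normalised to vehicle treatment.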

[5] = NCI Yeast Anticancer Drug Screen. Data for the mec2-1 strain (AID 157); conditions: S. cerevisiae mec2-1 strain, active compounds read high
Procedure, shortened: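 Readout is yeast growth inhibition, normalised to vehicle-treated controls, in the mec2-1 strain exposed to compound.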

[6] = NCI Yeast Anticancer Drug Screen. Data for the rad14 strain (AID 159);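 also: 0% = growth of vehicle-treated control cultures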; conditions: S. cerevisiae rad14 strain growth inhibition, active compounds read high
Procedure, shortened: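 Compound-treated yeast with a defined DNA-repair lesion; growth inhibition normalised to vehicle-treated cultures.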

[7] = NCI Yeast Anticancer Drug Screen. Data for the sgs1 mgt1 strain (AID 161);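 also: 0% = growth of cultures given vehicle only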; conditions: S. cerevisiae sgs1 mgt1 strain, active compounds read high
Procedure, shortened: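 Compounds are added to genetically altered yeast, and growth is compared with cultures given vehicle alone to give percent inhibition.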

[8] = NCI Yeast Anticancer Drug Screen. Data for the CLN2oe strain (AID 163);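 also: 0% = growth of vehicle-only control cultures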; conditions: S. cerevisiae CLN2oe strain, active compounds read high
Procedure, shortened: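 Values reflect how much compound exposure reduced yeast growth, referenced to vehicle-exposed cells. Assay organism is a strain with a defined genetic change affecting cell-cycle control.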

[9] = NCI Yeast Anticancer Drug Screen. Data for the cln2 rad14 strain (AID 165);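 also: 0% = growth equal to vehicle treated cultures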; conditions: S. cerevisiae cln2 rad14 strain, active compounds read high
Procedure, shortened: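 Relative to vehicle controls, growth inhibition of compound-treated cln2 rad14 yeast was recorded.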

[10] = NCI Yeast Anticancer Drug Screen. Data for the bub3 strain (AID 167); conditions: S. cerevisiae bub3 mutant strain, active compounds read high
Procedure, shortened: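 Growth of a checkpoint-deficient yeast mutant is measured after compound exposure. Values represent inhibition relative to vehicle.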

[11] = NCI Yeast Anticancer Drug Screen. Data for the wt2 strain (AID 169);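 also: 0% = growth of vehicle-treated yeast cultures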; conditions: S. cerevisiae wt2 strain growth inhibition, active compounds read high
Procedure, shortened: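 Values express reduction in yeast growth under compound treatment, referenced to vehicle-treated cells.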

[12] = NCI Yeast Anticancer Drug Screen. Data for the mlh1 strain (AID 171);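 also: 0% = growth of vehicle-treated control cultures of the same strain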; conditions: S. cerevisiae mlh1 strain growth inhibition, active compounds read high
Procedure, shortened: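 Steps: expose the defined-mutant yeast strain to compound; expose a parallel culture to vehicle; measure growth; express compound effect as inhibition relative to the vehicle culture.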

[13] = NCI Yeast Anticancer Drug Screen. Data for the sgs1 strain (AID 173);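 also: 0% = growth of vehicle-only control cultures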; conditions: S. cerevisiae sgs1 mutant, active compounds read high
Procedure, shortened: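 Treat defined-mutant yeast with compound; measure growth; calculate inhibition relative to vehicle-treated cells.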

[14] = NCI Yeast Anticancer Drug Screen. Data for the mlh1 rad18 strain (AID 175); conditions: S. cerevisiae mlh1 rad18 strain growth inhibition, active compounds read high
Procedure, shortened: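 Test agents were incubated with a yeast strain of defined genotype (DNA damage repair defect). Inhibition of growth was derived by comparison with vehicle-exposed cultures.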

[15] = NCI Yeast Anticancer Drug Screen. Data for the rad18 strain (AID 177); conditions: S. cerevisiae rad18 mutant growth inhibition, active compounds read high
Procedure, shortened: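 A genetically defined yeast mutant impaired in DNA damage repair was treated with test compounds, then its growth was measured against cultures receiving vehicle alone.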

[16] = at 5.0 µM (retest, dose inferred, filed as 0.5)
[17] = at 50.0 µM (retest, dose inferred, filed as 5.0)

Measured: growth inhibition

Nc1nc(Nc2ccccc2)nc(Nc2ccccc2)n1
inactive: [1]; at 1.2 µM -3% | [1]; at 3.7 µM -10% | [1]; at 11.0 µM -12% | [1]; at 33.0 µM -15% | [2]; at 1.2 µM 1% | [2]; at 3.7 µM -6% | [2]; at 11.0 µM 21% | [2]; at 33.0 µM 28% | [2]; at 100.0 µM 50% | [3]; at 1.2 µM -1% | [3]; at 3.7 µM -7% | [3]; at 11.0 µM -3% | [3]; at 33.0 µM 2% | [4]; at 1.2 µM -6% | [4]; at 3.7 µM -10% | [4]; [16] 4% | [4]; at 11.0 µM -6% | [4]; at 33.0 µM 11% | [4]; [17] 7% | [5]; at 1.2 µM -1% | [5]; at 3.7 µM 1% | [5]; [16] -2% | [5]; at 11.0 µM -1% | [5]; at 33.0 µM -2% | [5]; [17] 21% | [6]; at 1.2 µM 5% | [6]; at 3.7 µM 1% | [6]; at 11.0 µM 1% | [6]; at 33.0 µM 36% | [7]; [16] 3% | [7]; [17] 66% | [8]; at 1.2 µM -7% | [8]; at 3.7 µM -6% | [8]; at 11.0 µM -6% | [8]; at 33.0 µM -3% | [9]; [16] -4% | [9]; [17] 8% | [10]; at 1.2 µM -4% | [10]; at 3.7 µM -3% | [10]; [16] -5% | [10]; at 11.0 µM -8% | [10]; at 33.0 µM 5% | [10]; [17] 32% | [11]; at 1.2 µM -15% | [11]; at 3.7 µM -8% | [11]; at 11.0 µM -7% | [11]; at 33.0 µM 66% | [12]; at 1.2 µM -6% | [12]; at 3.7 µM -2% | [12]; at 11.0 µM -3% | [12]; at 33.0 µM 35% | [13]; at 1.2 µM -10% | [13]; at 3.7 µM -3% | [13]; at 11.0 µM 6% | [13]; at 33.0 µM 57% | [14]; [16] 0% | [14]; [17] 58% | [15]; at 1.2 µM -1% | [15]; at 3.7 µM 5% | [15]; at 11.0 µM 2% | [15]; at 33.0 µM 31%
active: [1]; at 100.0 µM 81% | [3]; at 100.0 µM 92% | [4]; at 50.0 µM 93.5% | [4]; at 100.0 µM 93% | [5]; at 50.0 µM 85.8% | [5]; at 100.0 µM 81% | [6]; at 100.0 µM 95% | [7]; at 50.0 µM 94% | [8]; at 100.0 µM 87% | [9]; at 50.0 µM 81.2% | [10]; at 50.0 µM 91.5% | [10]; at 100.0 µM 95% | [11]; at 100.0 µM 96% | [12]; at 100.0 µM 97% | [13]; at 100.0 µM 97% | [14]; at 50.0 µM 96.5% | [15]; at 100.0 µM 96%

O=C(Cc1ccccc1)c1ccc(O)cc1
inactive: [1]; at 1.2 µM -20% | [1]; at 3.7 µM -8% | [1]; at 11.0 µM 5% | [1]; at 33.0 µM 63% | [2]; at 1.2 µM 11% | [2]; at 3.7 µM 10% | [2]; at 11.0 µM -3% | [2]; at 33.0 µM 40% | [3]; at 1.2 µM -45% | [3]; at 3.7 µM -56% | [3]; at 11.0 µM -38% | [3]; at 33.0 µM 51% | [4]; at 1.2 µM -15% | [4]; at 3.7 µM -21% | [4]; at 11.0 µM 17% | [5]; at 1.2 µM -24% | [5]; at 3.7 µM -15% | [5]; at 11.0 µM 20% | [6]; at 1.2 µM -13% | [6]; at 3.7 µM -25% | [6]; at 11.0 µM -5% | [6]; at 33.0 µM 62% | [7]; [16] 1% | [8]; at 1.2 µM 5% | [8]; at 3.7 µM 15% | [8]; at 11.0 µM 22% | [8]; at 33.0 µM 53% | [9]; [16] 36% | [9]; at 50.0 µM 62.6% | [10]; at 1.2 µM -11% | [10]; at 3.7 µM -14% | [10]; [16] 44% | [10]; at 11.0 µM 24% | [10]; at 33.0 µM 69% | [11]; at 1.2 µM -10% | [11]; at 3.7 µM -17% | [11]; at 11.0 µM -10% | [11]; at 33.0 µM 58%
active: [1]; at 100.0 µM 87% | [2]; at 100.0 µM 71% | [3]; at 100.0 µM 82% | [4]; [16] 81% | [4]; at 33.0 µM 74% | [4]; [17] 99% | [4]; at 50.0 µM 83.5% | [4]; at 100.0 µM 85% | [5]; [16] 78% | [5]; at 33.0 µM 70% | [5]; [17] 98% | [5]; at 50.0 µM 91.5% | [5]; at 100.0 µM 91% | [6]; at 100.0 µM 89% | [7]; [17] 88% | [7]; at 50.0 µM 94.2% | [8]; at 100.0 µM 85% | [9]; [17] 90% | [10]; [17] 97% | [10]; at 50.0 µM 92.7% | [10]; at 100.0 µM 89% | [11]; at 100.0 µM 87%

Source: PubChem BioAssay (NCI)
